# Hits are enriched below; roughly 10% of the tested compounds scored in any of these assays.
# hNpr1 antagonist = human Npr1 receptor antagonism; P16066; Potency, µM (highest dose often 46.3 µM), for inactives: at the top dose activity change, negative = inhibition, most hits filed as inhibitors; 76,000 tested, 1.6% active; HEK293 hNpr1 GloSensor cGMP, ANP-stimulated luminescence; calls by dose curve; further: on the % scale 0 is the no-effect control and ±100 the full control effect; nearly all actives have a fitted effect of over 60% in size
#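 HEK293 cells stably expressing human Npr1 and cGMP GloSensor pGS-40F, loaded 2 h with 2% GloSensor reagent, given compound 30 min at room temperature. Luminescence read before and 20 min after 0.1 nM hNppA.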
# FLuc inh = inhibitors of firefly (Photinus pyralis) luciferase. P08659. AID 1347043. 76,000 tested, 2.5% active. Potency, µM (titrated, usually from 115 µM), most hits filed as inhibitors. purified P. pyralis luciferase, luminescence, biochemical; further: on the % scale 0 is the no-effect control and ±100 the full control effect; nearly all actives have a fitted effect of over 65% in size
#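 Cell-free enzyme assay, 10nM P. pyralis luciferase, luciferin and ATP each at 10uM. Inhibition profiled over a 6-point titration, read as luminescence.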
# 3T3 cytotox = kills NIH 3T3 cells. 94,000 tested, 4.3% active. Potency, µM (highest dose often 96.7 µM), inactives show at the highest dose activity change, negative = cytotoxicity, most hits filed as inhibitors. NIH 3T3 viability, CellTiter-Glo ATP luminescence, 48-72 h; further: on the % scale 0 is the no-effect control and ±100 the full control effect; nearly all actives have a fitted effect of over 55% in size
#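 Viability of NIH 3T3 cells after 48 or 72 hr compound treatment at 37 °C was assessed by CellTiter-Glo, with luminescence imaged following a 10 min room-temperature step.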
# HEK cytotox = kills HEK 293 cells; HEK 293 viability, ATP luminescence (CellTiter-Glo), 48-72 h; AID 1345083; 94,000 tested, 6.6% active; Potency, µM (series often up to 115 µM), inactives show at the top dose activity change, negative = cytotoxicity, usual class: inhibitors; further: on the % scale 0 is the no-effect control and ±100 the full control effect; nearly all actives have a fitted effect of over 60% in size
#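 Pintool-delivered compounds were incubated with HEK 293 cells (250 cells/well) at 37 degree Celsius for 48 or 72 hr. ATP-dependent luminescence (CellTiter-Glo) then reported remaining viable cells.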
# GPT2 inh = blocks human glutamate pyruvate transaminase 2; Recombinant GPT2, coupled pyruvate oxidase/HRP Amplex Red fluorescence; Potency, µM (series often up to 57.7 µM), for the others: at the highest dose activity change, negative = inhibition, usual class: inhibitors; 100,000 tested, 0.25% active; AID 1671188; further: on the % scale 0 is the no-effect control and ±100 the full control effect; nearly all actives have a fitted effect of over 60% in size
# Target sequence (Q8TD30 whole entry, looked up): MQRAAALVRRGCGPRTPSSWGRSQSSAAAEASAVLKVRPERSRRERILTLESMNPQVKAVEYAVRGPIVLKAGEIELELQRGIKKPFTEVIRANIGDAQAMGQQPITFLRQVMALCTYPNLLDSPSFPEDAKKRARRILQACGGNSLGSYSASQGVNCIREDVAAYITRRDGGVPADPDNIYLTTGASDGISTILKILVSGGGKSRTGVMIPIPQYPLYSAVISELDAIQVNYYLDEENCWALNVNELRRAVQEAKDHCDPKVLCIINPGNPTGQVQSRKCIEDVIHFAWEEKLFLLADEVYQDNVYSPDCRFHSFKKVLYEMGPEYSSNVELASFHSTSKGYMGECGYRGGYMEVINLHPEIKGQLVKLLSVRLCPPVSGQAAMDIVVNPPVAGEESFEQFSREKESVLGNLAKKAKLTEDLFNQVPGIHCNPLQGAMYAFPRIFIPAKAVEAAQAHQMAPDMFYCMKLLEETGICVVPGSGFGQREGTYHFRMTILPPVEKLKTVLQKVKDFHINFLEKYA
#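 Fluorescence of coupled pyruvate oxidase/HRP/Amplex Red system (50uM Amplex, 30 min, dark) reports pyruvate formed by GPT2. Enzyme reaction: 10ng/uL GPT2, 2mM L-alanine, 250uM a-KG, 30 min room temperature, pH 7.5; 50uM AOA control.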
# Npr1 antag conf = confirmation of human Npr1 natriuretic peptide receptor antagonists; shares compounds with hNpr1 antagonist; HEK293 hNpr1 cGMP GloSensor luminescence, ANP-stimulated; Potency, µM (highest dose often 57.6 µM), for the others: at the highest dose activity change, negative = inhibition, actives largely listed as inhibitors; 1,400 tested, 76% active; AID 1347044; calls by dose curve; further: nearly all actives have a fitted effect of over 70% in size
# NPR2 antag = antagonizes human Npr2, subtype selectivity check. shares compounds with hNpr1 antagonist. HEK293 hNpr2 GloSensor cGMP luminescence, CNP-stimulated. Potency, µM (titrated, usually from 57.6 µM), inactives show at the top dose activity change, negative = inhibition, usual class: inhibitors. 1,400 tested, 67% active. AID 1347046; calls by dose curve; further: nearly all actives have a fitted effect of over 70% in size
# FLuc inh counter = inhibits firefly luciferase, false Npr1 antagonist flag; shares compounds with hNpr1 antagonist; purified FLuc enzyme, luminescence, Km substrate; Potency, µM (top dose mostly 57.6 µM), for inactives: at the top dose activity change, negative = inhibition, most hits filed as inhibitors; 1,400 tested, 0.7% active; AID 1347047; further: 0% is about no effect
# GloSensor cGMP = reduces cGMP signal in GloSensor control cells; 1,400 tested, 69% active; AID 1347051; shares compounds with hNpr1 antagonist; Potency, µM (doses to about 57.6 µM), inactives show top-dose activity change, negative = inhibition, usual class: inhibitors; HEK293 GloSensor cGMP, SNP-stimulated, luminescence; calls by dose curve; further: on the % scale 0 is the no-effect control and ±100 the full control effect; nearly all actives have a fitted effect of over 70% in size
# The depositor's hits bear a star; i = inactive; u = inconclusive; x = not tested or not shown; [ ] = another dose, or the depositor's remark. Unless noted, the call rests on the fitted dose curve; in most records, active means well fitted curve in the direction sought with a large enough effect; inconclusive means small, poorly fitted or top-dose-only effect, or another doubt; inactive means no such curve, though single readings can be large; an effect the other way counts as inactive or inconclusive. Potency means the concentration at half of the fitted maximal effect.
SMILES,hNpr1 antagonist,FLuc inh,3T3 cytotox,HEK cytotox,GPT2 inh,Npr1 antag conf,NPR2 antag,FLuc inh counter,GloSensor cGMP
COC[C@@H]1CN(Cc2cc(C)nn2C)C[C@H]1C(=O)NC1CC1,6.2%,i,-6.6%,-7.0%,i,x,x,x,x
COc1ccc(C2Cn3nnc(C(=O)N4CCN(C(=O)Cc5cccc(F)c5)CC4)c3CO2)cc1 (centres undefined),u,i,i,u,i,21.7µM*,24.3µM*,1.2%,19.3µM*
O=C(NC1CCCC1)C1CCCN1C(=O)c1cccc(-c2cccnc2)c1 (centres undefined),x,x,0.9%,i,x,x,x,x,x
Cc1ccc2c(c1)nc1n2[C@@H](CNS(=O)(=O)Cc2ccccc2)COC1,22.4µM*,i,u,u,-5.5%[88.5 µM],35.3µM*,35.3µM*,-1.0%[86.2 µM],28µM*
CCN(CC)C(=O)N1CC(Oc2ccc(-c3nc(C)no3)cc2)C1,15.8µM*,i,u,u,-4.3%,24.3µM*,u,0.0%,u
O=c1c2nc(-c3ccccc3C(F)(F)F)ccc2ncn1C1CC1,2.5%[70.6 µM],i,u,-1.6%[172 µM],1.5%[88.5 µM],x,x,x,x
CCOC(=O)C1(Cc2ccc(Cl)cc2)CCN(C(=O)c2cc(C)oc2C)CC1,12.6µM*,i,25.1µM*,20µM*,i,21.7µM*,21.7µM*,-5.7%,19.3µM*
COc1ccc(C(=O)N2CCC3(CC2)N=C(c2ccc(Cl)cc2)NO3)cc1F,10µM*,i,-25.6%,u,i,19.3µM*,19.3µM*,-4.6%,21.7µM*
CCNC(=O)NC[C@@H]1C=C(C)[C@H](Cc2nnc(-c3ccccc3F)o2)C[C@H]1C(C)C,-27.5%[70.6 µM],i,u,u,-34.1%[88.5 µM],x,x,x,x
CCCc1noc(-c2cccn3c(CNC(=O)c4ccco4)nnc23)n1,3.7%,i,1.0%,i,i,x,x,x,x
COc1ccc(S(=O)(=O)NC[C@H]2COCc3nc4c(C)cccc4n32)cc1,25.1µM*,i,u,u,2.7%[88.5 µM],17.7µM*,22.2µM*,0.0%[86.2 µM],14µM*
CNC(=O)c1cc(-c2ccccc2O)cc2c1OCCN2Cc1cccnc1,-19.7%[70.6 µM],i,u,-21.9%[172 µM],-0.6%[88.5 µM],x,x,x,x
O=C(Nc1cc(F)cc(C(F)(F)F)c1)N1CCCOC(Cn2cccn2)C1 (centres undefined),12.6µM*,i,u,u,2.2%,21.7µM*,21.7µM*,2.8%,19.3µM*
O=C(c1ccccc1F)N1CCCC2(C1)C(=NC1CCCC1)NC(=O)N2c1cccnc1 (centres undefined),x,x,-21.1%,i,-7.2%,x,x,x,x
O=C(Nc1ccc(Cl)cc1)c1nc2c(o1)CCN(Cc1ccc(F)cc1F)CC2,3.16µM*,i,u,u,u,7.03µM*,8.86µM*,1.8%[86.2 µM],7.89µM*
Cc1cn2nc(C(=O)Nc3ccc4c(c3)OCO4)cc2c(N2CCCC2)n1,-17.3%,u,0.1%,-1.7%,i,x,x,x,x
CC(=O)Nc1ccc(C(=O)N2CCC3(CC2)N=C(c2ccc(Br)cc2)NO3)cc1,12.6µM*,i,-22.3%,u,i,19.3µM*,15.3µM*,-4.3%,15.3µM*
COc1ccc(F)cc1Nc1cnc2ccc(N(C)Cc3cccnc3)nn12,7.94µM*,i,u,35.5µM*,u,25µM*,25µM*,-4.6%[86.2 µM],17.7µM*
Cc1ccc(-c2ccc(O)cn2)c2cccnc12,u,i,-40.8%,u,u,u,u,-3.2%,u
Cc1cccc2c1nc1n2[C@@H](CNS(=O)(=O)c2ccccc2)COC1,u,i,u,u,0.2%[88.5 µM],x,x,x,x
CN(Cc1cccnc1)c1ccc2ncc(Nc3cc(F)cc(N4CCOCC4)c3)n2n1,u,i,28.2µM*,u,u,35.3µM*,u,-11.0%[86.2 µM],u
Cc1ccccc1CN1CCc2nc(C(=O)NCc3ccncc3)oc2CC1,22.4µM*,i,u,u,i,31.4µM*,31.4µM*,-1.8%[86.2 µM],25µM*
COc1ccc(C(=O)N2CCCN(c3cc(-c4ccc(Br)cc4)[nH]n3)CC2)cc1F,11.2µM*,i,22.4µM*,39.8µM*,u,21.7µM*,19.3µM*,-2.7%,15.3µM*
CCn1cc(S(=O)(=O)N2CCC(N3C(=O)C(OC)C34CCOCC4)CC2)cn1 (centres undefined),1.3%,i,1.4%,i,i,x,x,x,x
COc1cccc(-c2ccc3ncn(-c4ccc(F)cc4F)c(=O)c3n2)c1OC,4.9%[70.6 µM],u,u,u,-9.3%[88.5 µM],x,x,x,x
COc1ccccc1CN1CCCn2nc(C)c(-c3ccccc3C(N)=O)c21,14.1µM*,i,u,22.4µM*,-13.1%[88.5 µM],12.5µM*,31.4µM*,1.0%[86.2 µM],9.94µM*
Cc1ccc(NC(=O)Nc2ccccc2)c(=O)n1CC(=O)NC1CCCCC1,-0.3%,i,-10.2%,-9.0%,i,x,x,x,x
CCN1Cc2cc(OC)ccc2N(CC(O)COc2ccc(OC)cc2)CCC1=O (centres undefined),x,x,u,-31.4%,x,x,x,x,x
O=C(c1ccccc1Cl)N1CCCC(C(=O)N2CCC(c3nc4ncccc4[nH]3)C2)C1 (centres undefined),x,x,-22.0%,i,0.4%,x,x,x,x
CCC(O)c1cc2n(n1)CCN(C(=O)c1ccc(-c3ccccc3)n1C)C2 (centres undefined),15.8µM*,i,u,31.6µM*,-16.7%,24.3µM*,24.3µM*,-2.5%,24.3µM*

# High-throughput results: PubChem BioAssay, National Center for Advancing Translational Sciences (NCATS)
